We go through 29 molecules from PubChem BioAssay.

Molecules are shown by their SMILES. A number with no mark means an inactive call.

This assay in a line: cell viability in Huh7 cells, primary screen, cytotoxicity control for HCV replication inhibitor project, CellTiter-Glo luminescence, basal, 48 h (AID 1143).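 Note: Huh7 hepatoma cells carrying a hepatitis C replication reporter with no stimulus; test concentration not given here.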 The settings on record: Huh7 HCV replicon, higher = more signal, called active from +8 up or from −8 down.
`CC(CCN1CCc2nc(-c3ccccc3)c(-c3ccccc3)cc2C1)=NOC[C@@H](O)[C@H]1O[C@@H]2OC(C)(C)O[C@@H]2[C@H]1O`: the z-score is -0.875.

Consider `CC(CCN1CCc2nc(-c3ccccc3)c(-c3ccccc3)cc2C1)=NOC[C@@H](O)COCc1ccco1`, for which the z-score was 0.42. Turning to `CSCC[C@@H]1NC(=O)CC=C[C@@H](C)COC(=O)[C@@H](C)COC1=O`, the z-score was -0.184. `CC(=O)Nc1ccc([C@@H]2N[C@H](C(=O)O)CC[C@H]2C)cc1`: the z-score was 0.138. The result for `C#CCCCON=C1[C@H]2CCn3c(=O)n(-c4ccccc4)c(=O)n3[C@H]2[C@H](O)[C@@H]2O[C@H]12` reads -0.146; that for `COC(=O)[C@@H]1CC[C@H](C)[C@@H](c2ccc(C)cc2)N1C(=O)c1ccc(C=NOC[C@@H](C)[C@H](OCc2ccccc2)C(C)C)cc1`, -1.17. For `CCOC(=O)[C@H](Cc1ccccc1)NC(=O)CCC1CC(OC(=O)NCc2cccc3ccccc23)CC2(CCCC(COC(=O)NCCC(C)C)O2)O1` (some centres undefined) the value was 0.0896; for `C=CC[C@@H]1C=C[C@H](ON=C2[C@H]3CCn4c(=O)n(-c5ccccc5)c(=O)n4[C@H]3[C@H](O)[C@@H]3O[C@H]23)[C@@H](CO)O1`, 1.17.

For `CCOC(=O)[C@H](CC(C)C)NC(=O)CCC1CC(OC(=O)NCc2cccc3ccccc23)CC2(CCCC(COC(=O)NCCOc3ccccc3)O2)O1` (some centres undefined), the z-score was -0.248. For `C[C@@H](c1ccccc1)N1C(=O)[C@H]2[C@H]3[C@H](O)[C@H](O)CC(=NOCc4ccccc4)[C@H]3CC[C@H]2C1=O` the value was -0.416; for `CCCNC(=O)OC[C@H]1O[C@H](CCON=C(C)CCN2CCc3nc(CC)c(CC)cc3C2)C=C[C@@H]1Oc1ccc(OC)cc1`, -2.1; for `CCCNC(=O)OC[C@H]1O[C@H](CCON=C(C)C)C=C[C@@H]1Oc1ccc(OC)cc1`, 0.599. The result for `CC(=O)O[C@H]1C2=CO[C@H](C)[C@H]3[C@H]4C5=C([C@H](O)[C@H]6O[C@H]6C5=O)[C@H](OC4C)[C@@]23C(=O)[C@@H]2O[C@@H]21` (some centres undefined) reads -6.34; that for `C=CC[C@@H]1C=C[C@H](ON=C[C@@H](C)[C@H](OCc2ccccc2)C(C)C)[C@@H](CO)O1`, -1.39; that for `COC(=O)CC=C[C@@H](C)[C@@H](C=NOC(C)CN1CCCc2nc(C)c(C)cc21)OC` (some centres undefined), 0.431. The result for `CC(CCN1CCCCc2nc(C)c(C)cc21)=NOC[C@@H](C)[C@H](OCc1ccccc1)C(C)C` reads -1.07; that for `CON=C(C)CCC(=O)OC[C@H]1O[C@H](c2ccccc2)C=C[C@@H]1Oc1ccc(OC)cc1`, -0.539; that for `CON=CC[C@@H]1C=C[C@H](OC(C)=O)[C@@H](COC(C)=O)O1`, 0.544. On to `Cn1c(=O)n2n(c1=O)[C@H]1[C@H](O)[C@@H]3O[C@@H]3C(=O)[C@H]1CC2`, for which the z-score was 0.0801. The result for `COc1ccc(COC(=O)NN=C2C[C@@H](O)[C@@H](O)[C@@H]3[C@@H]4C(=O)N(Cc5ccccc5)C(=O)[C@@H]4CC[C@H]23)cc1` reads -0.541; that for `C#CCCCON=C1C[C@@H](O)[C@@H](O)[C@@H]2[C@@H]3C(=O)N(C(C)(C)C)C(=O)[C@@H]3CC[C@@H]12`, 0.536. For `C[C@@H](c1ccccc1)N1C(=O)[C@H]2[C@H]3[C@H](O)[C@H](O)CC(=NO[C@@H]4O[C@H](CO)[C@@H](O)[C@H](O)[C@H]4O)[C@H]3CC[C@H]2C1=O` the value was 0.573. Turning to `CCOC(=O)CCN1C(=O)[C@H]2[C@H]3[C@H](O)[C@H](O)CC(=NOCc4ccccc4)[C@H]3CC[C@H]2C1=O`, the z-score is 0.223. The result for `CO[C@H]1COC(=O)[C@@H](C)COC(=O)[C@H](COCc2ccccc2)NC(=O)CC=C[C@H]1C` reads 0.27; that for `COc1cccc([C@H]2Oc3ccc(OC)cc3C(=NO[C@@H]3O[C@H](COC(C)=O)[C@@H](OC(C)=O)[C@H](OC(C)=O)[C@H]3OC(C)=O)[C@@H]2O)c1`, -0.202. The result for `CCOC(=O)[C@H](CC(C)C)NC(=O)CCC1CC(OC(=O)NCc2ccc3c(c2)OCO3)CC2(CCCC(COC(=O)NCc3cccc(C(F)(F)F)c3)O2)O1` (some centres undefined) reads -0.183; that for `CCN1C(=O)[C@H]2[C@H]3[C@H](O)[C@H](O)CC(=NOCC(C)C)[C@@H]3CC[C@H]2C1=O`, -0.101. For `COC(=O)[C@H](C)NC(=O)CCC1CC(OC(=O)NCCc2ccc(F)cc2)CC2(CCCC(COC(=O)NCCC(C)C)O2)O1` (some centres undefined) the value was -0.872. `C=CC[C@@H]1C=C[C@H](ON=C(C)CCN2CCc3nc(-c4ccccc4)c(-c4ccccc4)cc3C2)[C@@H](CO)O1`: the z-score is -0.648.
